From the supplement of paper PMC11732987, “Enantioselective OTUD7B fragment discovery through chemoproteomics screening and high-throughput optimisation” (Communications Chemistry, 2025)

Columns and labels:
Assay in all cases: log2 ratio of Biotin-Ahx-Ub-VS probe labelling (fragment/DMSO); higher = less target engagement (more negative = stronger competition), active = hit call of the paper (q ≤ 0.05, log2 ratio ≤ -1)
Conditions in all cases: compound concentration: 200 uM; treatment time: 3 h
USP19 = target: T1, USP19 (UniProt O94966)
T1 sequence (whole entry): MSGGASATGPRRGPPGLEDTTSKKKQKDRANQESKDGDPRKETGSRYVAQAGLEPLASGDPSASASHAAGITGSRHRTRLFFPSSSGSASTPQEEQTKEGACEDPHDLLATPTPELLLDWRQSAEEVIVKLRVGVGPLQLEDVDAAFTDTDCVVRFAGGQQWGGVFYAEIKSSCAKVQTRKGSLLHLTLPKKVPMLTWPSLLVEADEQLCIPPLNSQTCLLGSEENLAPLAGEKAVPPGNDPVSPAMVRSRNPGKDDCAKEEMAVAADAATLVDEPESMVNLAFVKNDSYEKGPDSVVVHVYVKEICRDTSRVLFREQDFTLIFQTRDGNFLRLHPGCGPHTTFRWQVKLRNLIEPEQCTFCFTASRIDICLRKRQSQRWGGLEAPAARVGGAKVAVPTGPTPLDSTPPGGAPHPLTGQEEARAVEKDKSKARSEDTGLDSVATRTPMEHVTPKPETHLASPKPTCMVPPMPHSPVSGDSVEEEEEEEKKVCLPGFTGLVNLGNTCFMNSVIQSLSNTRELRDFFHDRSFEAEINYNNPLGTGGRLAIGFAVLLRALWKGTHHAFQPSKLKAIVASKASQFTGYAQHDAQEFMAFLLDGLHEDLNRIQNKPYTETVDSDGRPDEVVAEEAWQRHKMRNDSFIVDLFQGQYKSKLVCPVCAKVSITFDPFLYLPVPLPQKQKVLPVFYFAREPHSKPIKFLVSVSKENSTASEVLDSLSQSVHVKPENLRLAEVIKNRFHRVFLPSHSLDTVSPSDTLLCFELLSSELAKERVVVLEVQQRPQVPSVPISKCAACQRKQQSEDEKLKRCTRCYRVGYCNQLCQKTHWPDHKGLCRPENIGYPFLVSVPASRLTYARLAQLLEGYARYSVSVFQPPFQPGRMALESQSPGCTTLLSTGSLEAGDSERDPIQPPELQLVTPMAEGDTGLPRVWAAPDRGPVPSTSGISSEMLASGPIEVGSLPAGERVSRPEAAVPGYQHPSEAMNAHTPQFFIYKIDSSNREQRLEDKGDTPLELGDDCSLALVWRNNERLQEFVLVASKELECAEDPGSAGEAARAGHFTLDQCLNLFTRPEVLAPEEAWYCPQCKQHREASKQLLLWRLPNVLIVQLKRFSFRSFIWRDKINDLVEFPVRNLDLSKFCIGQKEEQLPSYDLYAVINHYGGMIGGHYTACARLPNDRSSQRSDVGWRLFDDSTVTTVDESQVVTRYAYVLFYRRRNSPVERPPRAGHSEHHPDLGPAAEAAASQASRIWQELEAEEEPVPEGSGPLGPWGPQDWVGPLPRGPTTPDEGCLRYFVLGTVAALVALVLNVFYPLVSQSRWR
Summary of the method: (§1)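 Each value is an average log2 ratio of fragment to vehicle, tested by unpaired t-test. The underlying Spectronaut label-free quantities were global-median-normalised, and only proteins with ≥2 unique peptides were included. Triplicate HEK293T lysate samples (495 µg) were exposed to fragment at 200 µM or vehicle for 3 h, then to Biotin-Ahx-Ub-VS at 0.5 µM final for 1 h, before NeutrAvidin enrichment of labelled DUBs, LysC and trypsin digestion, and diaPASEF LC-MS/MS.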

USP24 = USP24 (UniProt Q9UPU5)
Summary of the method: as §1

USP25 = target: T2, USP25 (UniProt Q9UHP3)
T2 sequence (whole entry): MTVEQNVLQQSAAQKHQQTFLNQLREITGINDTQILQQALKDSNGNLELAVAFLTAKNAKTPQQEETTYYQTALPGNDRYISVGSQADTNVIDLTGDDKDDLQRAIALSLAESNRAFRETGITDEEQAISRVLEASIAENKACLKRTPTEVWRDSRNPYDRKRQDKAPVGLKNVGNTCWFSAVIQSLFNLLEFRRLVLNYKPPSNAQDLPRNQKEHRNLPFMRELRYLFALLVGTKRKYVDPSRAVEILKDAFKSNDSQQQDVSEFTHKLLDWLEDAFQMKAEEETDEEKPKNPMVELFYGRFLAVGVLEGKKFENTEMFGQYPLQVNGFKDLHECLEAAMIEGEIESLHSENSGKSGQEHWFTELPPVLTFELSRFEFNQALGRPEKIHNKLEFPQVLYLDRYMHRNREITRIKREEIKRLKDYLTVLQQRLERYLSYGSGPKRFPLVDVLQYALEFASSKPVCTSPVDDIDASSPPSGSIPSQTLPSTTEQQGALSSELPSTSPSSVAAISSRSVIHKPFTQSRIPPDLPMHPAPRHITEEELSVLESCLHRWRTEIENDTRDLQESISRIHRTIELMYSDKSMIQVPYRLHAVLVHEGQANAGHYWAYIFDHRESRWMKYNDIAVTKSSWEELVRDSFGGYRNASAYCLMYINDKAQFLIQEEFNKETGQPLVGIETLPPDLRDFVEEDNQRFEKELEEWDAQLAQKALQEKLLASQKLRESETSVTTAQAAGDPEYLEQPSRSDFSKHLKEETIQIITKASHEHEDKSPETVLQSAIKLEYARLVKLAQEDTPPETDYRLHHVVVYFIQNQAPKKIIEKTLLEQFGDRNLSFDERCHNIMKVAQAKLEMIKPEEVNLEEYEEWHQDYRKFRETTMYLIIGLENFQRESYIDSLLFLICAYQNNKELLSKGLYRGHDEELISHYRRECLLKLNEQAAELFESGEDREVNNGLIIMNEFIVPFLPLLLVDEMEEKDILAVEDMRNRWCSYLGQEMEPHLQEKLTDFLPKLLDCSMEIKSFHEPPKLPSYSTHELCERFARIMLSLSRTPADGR
Summary of the method: as §1

USP28 = target: T3, USP28 (UniProt Q96RU2)
T3 sequence (whole entry): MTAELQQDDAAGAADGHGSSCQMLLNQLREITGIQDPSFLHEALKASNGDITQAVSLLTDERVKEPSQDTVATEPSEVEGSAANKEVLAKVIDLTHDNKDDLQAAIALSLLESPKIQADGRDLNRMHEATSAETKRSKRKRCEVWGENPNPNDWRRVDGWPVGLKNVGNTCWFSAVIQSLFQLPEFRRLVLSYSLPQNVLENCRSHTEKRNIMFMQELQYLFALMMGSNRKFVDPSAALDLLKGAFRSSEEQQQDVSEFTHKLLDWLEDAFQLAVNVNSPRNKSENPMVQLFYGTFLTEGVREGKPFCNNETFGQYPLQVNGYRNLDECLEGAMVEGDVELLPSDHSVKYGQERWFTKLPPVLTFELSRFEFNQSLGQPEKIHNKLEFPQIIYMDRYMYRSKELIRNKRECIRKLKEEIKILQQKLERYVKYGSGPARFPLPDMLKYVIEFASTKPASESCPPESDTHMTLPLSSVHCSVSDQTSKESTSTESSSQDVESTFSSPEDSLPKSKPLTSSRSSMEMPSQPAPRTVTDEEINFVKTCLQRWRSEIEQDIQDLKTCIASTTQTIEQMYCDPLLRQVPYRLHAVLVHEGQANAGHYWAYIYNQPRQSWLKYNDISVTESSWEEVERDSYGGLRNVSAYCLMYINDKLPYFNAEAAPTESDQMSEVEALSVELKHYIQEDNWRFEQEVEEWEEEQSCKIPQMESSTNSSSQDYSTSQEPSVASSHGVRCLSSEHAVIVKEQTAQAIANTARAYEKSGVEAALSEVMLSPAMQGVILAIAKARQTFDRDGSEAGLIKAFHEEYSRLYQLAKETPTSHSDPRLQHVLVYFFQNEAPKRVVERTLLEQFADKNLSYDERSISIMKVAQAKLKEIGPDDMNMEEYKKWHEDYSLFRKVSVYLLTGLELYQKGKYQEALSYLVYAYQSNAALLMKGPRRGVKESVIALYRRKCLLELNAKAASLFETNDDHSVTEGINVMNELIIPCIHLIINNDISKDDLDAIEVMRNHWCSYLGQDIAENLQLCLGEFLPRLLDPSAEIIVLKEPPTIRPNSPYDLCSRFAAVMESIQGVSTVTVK
Summary of the method: as §1

Measured: log2 ratio of Biotin-Ahx-Ub-VS probe labelling

USP24, sequence (Q9UPU5 whole entry): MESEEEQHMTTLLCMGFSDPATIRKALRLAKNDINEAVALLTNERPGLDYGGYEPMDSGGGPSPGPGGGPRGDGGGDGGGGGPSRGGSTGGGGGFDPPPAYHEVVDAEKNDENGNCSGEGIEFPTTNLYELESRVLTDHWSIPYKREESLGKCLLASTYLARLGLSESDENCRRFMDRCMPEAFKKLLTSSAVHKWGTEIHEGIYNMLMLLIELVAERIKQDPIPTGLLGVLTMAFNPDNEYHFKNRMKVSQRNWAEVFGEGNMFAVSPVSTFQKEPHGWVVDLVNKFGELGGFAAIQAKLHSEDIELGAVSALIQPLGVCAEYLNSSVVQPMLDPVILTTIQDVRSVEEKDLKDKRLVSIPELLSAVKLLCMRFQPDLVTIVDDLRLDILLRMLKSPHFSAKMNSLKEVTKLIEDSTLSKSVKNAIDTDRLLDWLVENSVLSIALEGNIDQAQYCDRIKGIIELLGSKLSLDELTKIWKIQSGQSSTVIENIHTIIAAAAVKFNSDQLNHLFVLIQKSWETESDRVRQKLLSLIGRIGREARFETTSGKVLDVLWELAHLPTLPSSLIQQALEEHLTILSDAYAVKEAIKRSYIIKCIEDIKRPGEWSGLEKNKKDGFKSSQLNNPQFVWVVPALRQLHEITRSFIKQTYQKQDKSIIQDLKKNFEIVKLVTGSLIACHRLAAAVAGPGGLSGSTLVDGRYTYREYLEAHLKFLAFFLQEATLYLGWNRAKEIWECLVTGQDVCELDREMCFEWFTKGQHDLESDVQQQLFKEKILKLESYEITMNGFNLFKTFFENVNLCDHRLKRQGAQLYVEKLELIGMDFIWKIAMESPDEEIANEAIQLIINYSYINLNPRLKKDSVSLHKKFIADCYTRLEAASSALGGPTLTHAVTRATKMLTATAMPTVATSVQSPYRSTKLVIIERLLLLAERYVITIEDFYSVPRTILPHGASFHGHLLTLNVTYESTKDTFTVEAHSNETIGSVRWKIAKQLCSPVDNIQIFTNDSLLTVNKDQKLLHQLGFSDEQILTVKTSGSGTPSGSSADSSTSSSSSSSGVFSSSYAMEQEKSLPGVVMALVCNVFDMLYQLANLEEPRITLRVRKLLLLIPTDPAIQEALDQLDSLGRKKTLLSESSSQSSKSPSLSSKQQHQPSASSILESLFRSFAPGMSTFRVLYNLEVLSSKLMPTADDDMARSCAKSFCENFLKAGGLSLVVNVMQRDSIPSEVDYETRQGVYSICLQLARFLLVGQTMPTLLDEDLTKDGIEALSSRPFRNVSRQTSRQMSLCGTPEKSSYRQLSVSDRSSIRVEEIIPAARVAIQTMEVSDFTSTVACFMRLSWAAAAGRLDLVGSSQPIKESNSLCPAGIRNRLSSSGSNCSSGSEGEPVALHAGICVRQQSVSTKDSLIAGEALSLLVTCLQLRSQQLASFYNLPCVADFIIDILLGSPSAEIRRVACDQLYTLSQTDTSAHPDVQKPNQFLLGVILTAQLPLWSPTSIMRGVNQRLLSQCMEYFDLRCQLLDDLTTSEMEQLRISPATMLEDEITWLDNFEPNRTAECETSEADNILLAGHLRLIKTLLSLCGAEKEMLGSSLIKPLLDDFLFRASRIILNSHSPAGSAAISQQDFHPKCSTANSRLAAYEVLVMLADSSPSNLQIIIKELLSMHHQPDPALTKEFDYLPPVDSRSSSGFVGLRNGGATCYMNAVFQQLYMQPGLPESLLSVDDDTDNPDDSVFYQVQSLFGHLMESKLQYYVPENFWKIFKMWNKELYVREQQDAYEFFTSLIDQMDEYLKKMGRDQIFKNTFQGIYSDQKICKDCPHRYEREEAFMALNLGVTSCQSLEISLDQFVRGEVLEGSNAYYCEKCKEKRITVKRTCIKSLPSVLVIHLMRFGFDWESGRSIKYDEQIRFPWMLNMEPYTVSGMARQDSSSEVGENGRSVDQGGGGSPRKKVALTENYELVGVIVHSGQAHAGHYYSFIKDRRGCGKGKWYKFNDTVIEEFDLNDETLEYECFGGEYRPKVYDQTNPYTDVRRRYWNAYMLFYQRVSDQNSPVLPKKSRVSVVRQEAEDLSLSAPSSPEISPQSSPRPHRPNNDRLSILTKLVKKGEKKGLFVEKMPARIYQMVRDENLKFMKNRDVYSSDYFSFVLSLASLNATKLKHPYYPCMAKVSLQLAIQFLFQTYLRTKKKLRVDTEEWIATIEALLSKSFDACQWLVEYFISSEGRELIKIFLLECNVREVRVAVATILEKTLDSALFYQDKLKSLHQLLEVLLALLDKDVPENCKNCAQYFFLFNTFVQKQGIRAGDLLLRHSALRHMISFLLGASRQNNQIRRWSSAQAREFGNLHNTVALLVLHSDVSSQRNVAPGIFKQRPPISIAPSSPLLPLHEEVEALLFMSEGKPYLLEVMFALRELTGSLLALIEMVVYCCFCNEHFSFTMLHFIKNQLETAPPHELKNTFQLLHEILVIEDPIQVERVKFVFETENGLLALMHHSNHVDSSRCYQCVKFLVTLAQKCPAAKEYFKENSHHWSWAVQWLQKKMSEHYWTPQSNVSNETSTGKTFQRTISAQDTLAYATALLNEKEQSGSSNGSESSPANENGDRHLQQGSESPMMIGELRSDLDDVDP

O=C(CCl)NC(Cn1ccccc1=O)c1ccccc1 (centres undefined)
inactive: USP19 -0.14 | USP24 -0.0705 | USP25 -0.417 | USP28 -0.211
